# Shown are actives, neighbours in structure and some others; about 2.5% of the full set was active somewhere.
# WRN inhibitor = inhibitors of human WRN helicase. Q14191. WRN helicase unwinding, fluorescent forked duplex, kinetic. Potency, µM (titrated, usually from 114 µM), for inactives: top-dose activity change, negative = inhibition, most hits filed as inhibitors. 0.46% of 360,000 active. AID 651768; note: % is set by controls: 0 for no effect and ±100 for the full control effect; nearly all actives have a fitted effect of over 55% in size
#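 Kinetic fluorescence helicase assay: unwinding of a quenched forked DNA duplex (100 nM final) with 2 mM ATP final raises red fluorescence (525/598 nm). Compounds sat 15 min at room temperature with 20 nM WRN beforehand.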
# L3MBTL1 block = blocks human L3MBTL1. AID 485360. Potency, µM (series often up to 57.1 µM), inactives show at the top dose activity, negative = inhibition, usual class: inhibitors. AlphaScreen L3MBTL1–H3K9me1 peptide binding. 0.66% of 230,000 active. Q9Y468; note: % is set by controls: 0 for no effect and ±100 for the full control effect; nearly all actives have a fitted effect of over 60% in size
#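 AlphaScreen proximity signal between nickel-chelate acceptor and streptavidin donor beads (final 10 ug/mL) reports binding of 50 nM L3MBTL1 to 75 nM biotin-H3 K9me1 peptide; complex incubated with compounds 30 min at room temperature; cefsulodin titration as control.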
# POLI inh = blocks human DNA polymerase iota activity; Q9UNA4; Pol iota fluorescent replication assay, 10 min; Potency, µM (highest dose often 115 µM), for inactives: at the highest dose activity, negative = inhibition, actives largely listed as inhibitors; 1% of 390,000 active
#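 Pol iota at 10 nM preincubated 15 min with compounds at room temperature; reaction started with fluorescent substrate, 50 nM final. Fluorescence read kinetically at 0 and 10 min; buffer-only wells as negative control.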
# Pol kappa inh-1 = DNA polymerase kappa (human) inhibition; Q9UBT6; purified Pol kappa, fluorescent DNA synthesis assay, 10 min; Potency, µM (series often up to 107 µM), without a hit: top-dose activity, negative = inhibition, most hits filed as inhibitors; 0.53% of 400,000 active; note: % is set by controls: 0 for no effect and ±100 for the full control effect
#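 10 nM Pol kappa preincubated 15 min at room temperature with compounds, then reaction started with substrate at 50 nM final. Fluorescence read kinetically at 0 and 10 min; buffer-only wells served as negative control.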
# Pol eta inh-1 = DNA polymerase eta (human) inhibition | Q9Y253 | recombinant Pol eta, fluorescent DNA replication assay | Potency, µM (series often up to 114 µM), without a hit: at the highest dose activity change, negative = inhibition, usual class: inhibitors | 1.2% of 390,000 active; note: % is set by controls: 0 for no effect and ±100 for the full control effect
#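 Pol eta (10 nM) was preincubated with compounds for 15 min at room temperature, after which fluorescent replication substrate (50 nM final) was added to start the reaction. Fluorescence was read kinetically at 0 and 10 min.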
# POLB inh = blocks human DNA polymerase beta activity | Pol beta primer extension/strand displacement, fluorescence kinetic | 1.3% of 340,000 active | P06746 | Potency, µM (doses to about 114 µM), for the others: top-dose activity change, negative = inhibition, usual class: inhibitors; note: % is set by controls: 0 for no effect and ±100 for the full control effect
#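 Reaction started by 50 nM substrate onto compound-treated Pol beta (10 nM, 15 min preincubation, room temperature); plates read at 0 min and 10 min. Normalized concentration-effect data fitted by four-parameter Hill equation.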
# TbPGK inh = blocks T. brucei phosphoglycerate kinase | 79% of 500 active | AID 686980 | Potency, µM (series often up to 57.5 µM), inactives show top-dose activity change, negative = inhibition, usual class: inhibitors | TbPGK coupled GAPDH assay, Kinase-Glo luminescence | shares compounds with Pol kappa inh-1; note: % is set by controls: 0 for no effect and ±100 for the full control effect; nearly all actives have a fitted effect of over 65% in size
# POLI cherry-pick = Confirm cherry-picked inhibitors of human polymerase iota | shares compounds with Pol kappa inh-1 | Pol iota primer extension, TAMRA/BHQ fluorescence | Potency, µM, most hits filed as inhibitors | 77% of 1,500 active
# Pol kappa inh-2 = confirmation of human DNA polymerase kappa inhibitors; Potency, µM, most hits filed as inhibitors; purified Pol-kappa, fluorescent strand-displacement substrate; shares compounds with Pol eta inh-1; 76% of 920 active
# Pol eta inh-2 = confirmation of human DNA polymerase eta inhibitors. Pol eta primer extension, TAMRA/BHQ fluorescence, 10 min. 64% of 2,600 active. Potency, µM, actives largely listed as inhibitors. shares compounds with Pol eta inh-1
# * marks the source's active call; other numbers are inactive results; ? = inconclusive; / = no result shown; [ ] = remark or other dose. Calls come from the whole dose curve; as a rule, active = well fitted curve in the direction sought with a large enough effect; inconclusive = small, poorly fitted or top-dose-only effect, or another doubt; inactive = no such curve, though single readings can be large; an effect the other way counts as inactive or inconclusive. Potency is the fitted concentration of half-maximal effect.
SMILES,WRN inhibitor,L3MBTL1 block,POLI inh,Pol kappa inh-1,Pol eta inh-1,POLB inh,POLI cherry-pick,Pol eta inh-2,others
C=C(C)C(=O)N1CC2(CC(c3cccc(NC(=O)/C=C\C=C/C)c3)=NO2)C[C@H]1C(N)=O (stereo not given in full),?,/,11.2µM*,39.8µM*,12.6µM*,?,13.4*,19*,
COc1cc(CNCc2ccccc2)c(Br)cc1OC1CCCC1,-17.4%,4.5%[11.4 µM],64.0%,-8.7%,-19.4%,14.4%,/,/,
CCC(=O)Nc1nc(C)c(-c2csc(Nc3cccc(C(=O)O)c3)n2)s1,-27.5%,-23.2%,100.9%,-18.8%,?,1.2%,/,/,
Cc1ccc(C(=O)Nc2sc3c(c2C(=O)O)CCCC3)o1,-0.8%,/,9.8%,4.2%,-12.6%,-11.1%,/,/,
O=C1C=C(O)c2c(O)cc(O)c(O)c2C1=O,?,/,3.55µM*,2µM*,1.58µM*,/,3.77*,21.3*,TbPGK inh=8.19µM*
Cc1ccc(SC2=C(Sc3ccc(C)cc3)C(=O)c3ccccc3C2=O)cc1,79.4µM*,?,6.31µM*,4.6%,17.8µM*,1.2%,?,84.9*,
COc1ccc(/C=N/NC(=O)c2[nH]c3ccc(Br)cc3c2-c2ccccc2)cc1,-8.2%,-5.0%,46.1%,-14.1%,-17.7%,-1.0%,/,/,
O=C1CC(c2ccc(Cl)cc2)c2c(O)cc(O)cc2O1 (stereo not given),-1.6%,/,63.7%,-22.6%,-18.3%,17.5%,/,/,
O=C1NC(=S)S/C1=C/c1ccc(N2CCOCC2)o1,25.1µM*,31.6µM*,79.4µM*,?,?,14.1µM*,37.7*,75.7*,Pol kappa inh-2=84.4*
O=C(O)c1[nH]c2ccccc2c1C(c1cc(Br)ccc1O)c1c(C(=O)O)[nH]c2ccccc12,2.7%[11.6 µM],-8.4%,?,?,50.1µM*,79.4µM*,?,?,
CC1=CC2=NC(=O)/C(=C\c3cc(C)n(-c4ccc(F)cc4)c3C)C(=N)N2O1,-2.4%,1.4%,17.6%,-6.9%,-7.1%,1.7%,/,/,
O=C(O)c1cccc(N2C(=O)/C(=C/c3ccc(SCc4ccc(Cl)cc4)o3)SC2=S)c1,17.8µM*,3.55µM*,?,79.4µM*,7.94µM*,3.16µM*,33.6*,19*,TbPGK inh=32.6µM*;Pol kappa inh-2=3.36*
COc1ccc2nc(NC(=O)c3nc(S(=O)(=O)Cc4ccccc4)ncc3Cl)sc2c1,/,/,?,?,?,5.62µM*,29.9*,75.7*,
Cc1nnc(NC(=O)CSCc2cc(=O)c3ccccc3[nH]2)s1,/,?,79.4µM*,-1.3%[60.1 µM],50.1µM*,?,67*,?,
COc1cc2c(cc1OC)C(=O)C(Br)CC2 (stereo not given),50.1µM*,/,/,/,20µM*,/,67*,?,
CCS(=O)(=O)N1CCC(C(=O)NCc2ccco2)CC1,-1.4%,5.3%,76.2%,11.0%,-10.8%,29.6%,/,/,
C/C=C/C(=O)Nc1cccc(C2=NOC3(C2)C[C@@H](C(N)=O)N(C(=O)c2cc([N+](=O)[O-])cc([N+](=O)[O-])c2C)C3)c1 (stereo not given in full),-4.0%,/,-21.7%,-6.1%,-4.6%,9.2%,/,/,
N#C/C(=C\c1cc(O)c(O)c(O)c1)C(N)=O,-30.3%,-87.7%,?,-0.5%,4.1%,?,18.9*,67.5*,
C=C(C)C(=O)Nc1cccc(C2=NOC3(C2)C[C@@H](C(N)=O)N(C(=O)c2cc([N+](=O)[O-])cc([N+](=O)[O-])c2C)C3)c1 (stereo not given in full),?,/,?,50.1µM*,12.6µM*,20µM*,?,19*,TbPGK inh=?
NC(=O)CSc1nnc(-c2cc(-c3ccc(Cl)cc3)nc3ccccc23)o1,-7.9%,-1.1%[11.4 µM],62.9%,-6.4%,-5.7%,29.7%,/,/,
Cc1cc(C)c(S(=O)(=O)/N=C2/C=C(Sc3ncn[nH]3)C(=O)c3ccccc32)cc1C,22.4µM*,?,1µM*,?,12.6µM*,79.4µM*,16.8*,23.9*,
O=C(Cc1ccc(-n2cccc2)cc1)NCc1ccccc1Cl,-3.9%,-10.6%,?,-7.3%,?,0.7%,/,/,
O=C(O)C1=NN(c2cc(Cl)c(S(=O)(=O)O)cc2Cl)C(=O)C1,?,/,1.58µM*,79.4µM*,22.4µM*,/,/,?,TbPGK inh=9.19µM*;Pol kappa inh-2=15*
O=C(O)C(Cc1ccccc1)N1C(=O)/C(=C/C=C/c2ccco2)SC1=S (stereo not given),10µM*,1.26µM*,1.12µM*,3.16µM*,1.41µM*,1.58µM*,2.99*,3.38*,TbPGK inh=5.8µM*
CN1CCN(C(=O)c2ccc3ccccc3c2)CC1,3.3%,8.2%,-1.0%,-17.4%,-13.2%,-9.2%,/,/,
C=C(C)C(=O)Nc1cccc(C2=NOC3(C2)C[C@@H](C(N)=O)N(C(=O)C(=C)C)C3)c1 (stereo not given in full),-8.2%[11.6 µM],/,50.1µM*,?,10µM*,3.55µM*,/,16.9*,TbPGK inh=5.8µM*
COc1ccccc1NC(=O)c1cnc(SCC(=O)NCC2CCCO2)n(C)c1=O (stereo not given),?,10.5%,22.4µM*,-15.5%,39.8µM*,/,?,84.9*,
COC(=O)C1=COC(OC2OC(CO)C(O)C(O)C2O)C2C1C=CC2(O)CO (stereo not given),-23.4%,/,39.8µM*,35.5µM*,17.8µM*,20µM*,33.6*,26.9*,TbPGK inh=8.19µM*
O=C(N/N=C/C=C/c1ccccc1[N+](=O)[O-])c1cccs1,-12.3%,-5.6%,19.3%,-4.5%,-13.6%,0.7%,/,/,
O=C(CCN1C(=O)/C(=C/c2ccc3c(c2)OCO3)SC1=S)Nc1cccc(C(=O)O)c1,-15.4%[11.6 µM],-0.2%,188.0%,-8.5%,?,13.7%,/,/,Pol kappa inh-2=?

# Source: PubChem BioAssay
